# Laboratory results reported in PubChem BioAssay (NCI).
# The panel holds about 83,000 compounds, 20% with a hit somewhere; the sample as a whole holds those more often.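 Percent growth is the endpoint: 0 to 100 indicates growth inhibition (40 means 60% inhibition), 0 means no net growth, and negative values indicate cell death.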 Unmarked numbers belong to inactive results. Calls of active or inactive are those of the source. How the source made its calls: active means growth percent below 10; inactive means the rest.
# System: HL-60(TB) leukemia
# Assay: NCI-60 one-dose screen, 48 h (100 = growth as untreated, 0 = no growth, -100 = all killed)
# Conditions: 10 µM unless noted
row,Compound,growth
1,CCCOc1ccc(/C=N/Nc2cc(C)nc3ccc(Cl)cc23)cc1,-48% (active)
2,COC(=O)/C(=C\c1ccc(OC)cc1)C(=O)N1c2ccccc2Sc2ccccc21,16.5%
3,CCC(C)N(CCNc1cc(OC)cc2cccnc12)CCC(C)C (stereo not given),81%
4,CC(C)CCNCC(C)(C)O,99.3%
5,N#C/C(=C\c1c(-c2ccccc2)[nH]c2ccccc12)C(N)=O,39.6%
6,N#Cc1c(-c2ccccc2)cc(-c2ccccc2)n(CCCCCCC(=O)O)c1=O,105%
7,Cn1c(COC(=O)NCCn2ccnc2)nc2c(N3CCOCC3)nc(-c3ccccc3)nc21,-37.5% (active)
8,C=CCOC(=O)Nc1cccn([C@H](Cc2ccccc2)C(=O)NCCC(C)C)c1=O,95.1%
9,COc1ccc(OC)c(/C=C/[C@H]2O[C@@H](C)[C@H](O)[C@@H]2O)c1,88.3%
10,NC(N)=N/N=C(/c1ccccc1)c1ccc(N)cc1,98.1%
11,Cc1ccc(Cl)cc1Nc1nc(C(F)(F)F)ccc1C(=O)N/N=C/c1c(Cl)cccc1Cl,17.3%
12,C[C@]12CCc3nc(Nc4cccc(O)c4)sc3C1=CC[C@@H]1[C@@H]2CC[C@]2(C)/C(=N\NC(N)=S)CC[C@@H]12,10.9%
13,COc1ccc2ncccc2c1Cc1c(OC)ccc2ncccc12,42.3%
14,COc1ccc(NC(=O)c2sc3nc(C)c(C(C)=O)cc3c2N)cc1,94%
15,O=[N+]([O-])c1ccc(-c2ncc(-c3ccc(O)cc3O)[nH]2)cc1,145%
